{
  "source": "PubChem BioAssay (NCATS)",
  "note": "Results filed as inconclusive are left out. Where a call stands in place of a potency, no number is given. Active and inactive are the calls of the source. The call rests on the fitted dose curve; in most records, active means well fitted inhibition curve with a large enough effect; inconclusive means small, poorly fitted or top-dose-only effect; inactive means no such curve, though single readings can be large or run the other way.",
  "data": [
    {"test_system": "Zika virus NS2B-NS3 protease (linked construct)", "assay": "Primary screen NINDS Rhodamine qHTS for Zika virus inhibitors (AID 1347160); further: nearly all actives have a fitted effect of over 55% in size", "conditions": "purified NS2B-NS3 protease, Rhodamine110 substrate fluorescence; series mostly up to 57.1 µM", "procedure,_shortened": "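Percent inhibition, normalized to uninhibited and enzyme-free controls, is fitted to a 4-parameter Hill equation. Fluorescence change comes from a 15-min cleavage of 1.5 microM bis-peptide Rhodamine110 substrate by 25 nM linked NS2B-NS3 at room temperature.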", "values": [
      {"smiles": "O=C1C[C@@H]2OCC=C3CN4CC[C@]56c7ccccc7N1[C@H]5[C@H]2[C@H]3C[C@H]46", "Potency": "inactive"},
      {"smiles": "Cc1c(Cl)cccc1S(=O)(=O)Nc1nc(CC(=O)N2CCN(C)CC2)cs1", "Potency": "inactive"},
      {"smiles": "CC(C)(O)[C@H]1O[C@H]2CC[C@@]3(C)[C@@](O)(CC[C@H]4Cc5c([nH]c6ccccc56)[C@@]43C)C2=CC1=O", "Potency": "inactive"},
      {"smiles": "COC1CC(OC2CCC3(C=O)C(CCC4C3CCC3(C)C(C5=CC(=O)OC5)CCC43O)C2)OC(C)C1OC1OC(CO)C(O)C(O)C1O", "note": "(centres undefined)", "Potency": "inactive"}
    ]}
  ]
}
